Test results as given in PubChem BioAssay (EPA / NIEHS).
The source holds several records for some structures; these can differ, active in one and inactive in another. Calls of active or inactive are those of the source. How the source made its calls: active means hit-call score of the fitted dose curve at least 0.9, where 1 is the maximum; inactive means score below 0.9.

Test: APR_HepG2_MicrotubuleCSK_24hr: Apredica 24-hour HepG2 Assay for Microtubule CSK Stabilty (AID 2282909)
Conditions: HepG2 microtubule cytoskeleton imaging, actives raise or lower the signal
Procedure: APR_HepG2_24hr is a cell-based, multiplexed-readout assay that uses HepG2, a human liver cell line, with measurements taken at 24 hours after chemical dosing in a 384-well plate.APR_HepG2_MicrotubuleCSK_24hr is one of 10 assay component(s) measured or calculated from the APR_HepG2_24hr assay. It is designed to make measurements of protein conformation, a form of conformation reporter, as detected with fluorescence intensity signals by HCS Fluorescent Imaging technology.Data from the assay component APR_HepG2_MicrotubuleCSK_24hr was analyzed into 1 assay endpoint. This assay endpoint, APR_HepG2_MicrotubuleCSK_24hr, was analyzed with bidirectional fitting relative to DMSO as the negative control and baseline of activity. Using a type of conformation reporter, measures of protein for gain or loss-of-signal activity can be used to understand the signaling at the cellular-level. Furthermore, this assay endpoint can be referred to as a primary readout, because this assay has produced multiple assay endpoints where this one serves a signaling function. To generalize the intended target to other relatable targets, this assay endpoint is annotated to the cell morphology intended target family, where the subfamily is cell conformation.
Cells were treated with dimethyl sulfoxide (DMSO) as a solvent control at a final concentration of 0.5% v/v or with compounds in DMSO with a resulting final DMSO concentration of 0.5% v/v. Compound treatment was done at concentrations of 0.39, 0.78, 1.56, 3.12, 6.24, 12.5, 25, 50, 100, and 200 uM in duplicate on each plate. Cells were treated with compounds for 1, 24, or 72 hr. Carbonyl […] m-chloro-phenylhydrazone (CCCP) and taxol were used as positive controls for mitochondrial function and cytoskeletal stability, respectively; DMSO served as the negative control for this experiment. Cells were fixed by the direct addition of 50 uL formaldehyde in Hank's Balanced Salt Solution (HBSS) to a final concentration of 3.7%. After incubation in the fixation medium for 30 min at room temperature (293-298 K), cells were rinsed twice with HBSS and treated with cell permeabilization buffer (16 uL of 0.5% Triton X-100) for 10 min at room temperature (293-298 K) before labeling. For mitochondrial membrane potential and mitochondrial measurements, pre-fixed cells were incubated with 50 uL of MitoTracker Red CMXRos (Invitrogen) at a concentration of 250 nM for 30 min before fixation. In the remaining cases, post-fixed cells were labeled by incubation with a multiplexed mixture of primary antibodies in HBSS for 60 min at room temperature (293-298 K) to detect immunoreactivity of c-Jun (1:500), phospho-histone H3 (1:100), phospho-histone H2A.x (1:200), p53 (1:400), alpha-tubulin (1:200) and Hoechst 33342 (2 ug/mL). Cells were labeled for multiplexed imaging on two separate plates: a) Hoechst 33342, MitoTracker Red, phospho-histone H3, and alpha-tubulin, and b) Hoechst 33342, phospho-histone H2A.x, and c-Jun. A final rinse with HBSS (50 uL) was performed before analysis. The primary and secondary antibodies for the proteins were phospho-histone H3 (rabbit anti-phospho-histone H3 and FITC-donkey anti-rabbit IgG), phospho-histone H2A.x (mouse anti-phospho-histone H2A.x and FITC-donkey anti-mouse IgG), c-Jun (rabbit anti-phospho-c-Jun and Cy3-donkey anti-rabbit IgG), p53 (sheep anti-p53 and Cy5-donkey anti-sheep IgG), alpha-tubulin (mouse anti-alpha-tubulin and Cy5-donkey anti-mouse IgG). These antibodies are available as the CellCiphr HepG2 assay kit (Millipore).Digital images of each well were captured using a Cellomics ArrayScan VTI (Thermo Scientific Cellomics) (0.8 NA objective, 0.63x optical coupler, and XF-93 filter set) at 20x magnification. The images were acquired using the autofocus feature of the ArrayScan instrument, which entails the following steps. First, the camera focuses on channel 1 (Hoechst 33342), where nuclei are identified. Second, a Z offset of 1 um is used for capturing mitochondria (MitoTracker Red). […]
For `CC(C)(c1ccc(O)cc1)c1ccc(O)cc1`, the AC50 was 103 µM (active) and the outcome was “inactive”. For `COc1nc(C)nc(NC(=O)NS(=O)(=O)c2ccccc2OCCCl)n1`, the outcome was “inactive”. For `CCCCCOC(=O)COc1cc(N2C(=O)C3=C(CCCC3)C2=O)c(F)cc1Cl`, the outcome was “inactive”. For `COC(=O)c1c(Cl)nn(C)c1S(=O)(=O)NC(=O)Nc1nc(OC)cc(OC)n1`, the outcome was “inactive”. In the case of `CCCOC(=O)NCCCN(C)C`, the outcome is reported as “inactive”. With `CCOC(=O)COc1cc(-n2ncc(C(F)(F)F)c(C)c2=O)c(F)cc1Cl` the outcome was “inactive”. For `C#CCOC(=O)[C@@H](C)Oc1ccc(Oc2ncc(Cl)cc2F)cc1`, the outcome was “inactive”. In the case of `CCCCCCC(C)OC(=O)COc1nc(F)c(Cl)c(N)c1Cl` (stereo not given), the AC50 is reported as 116 µM (active). For `CN(C)C(=O)Nc1ccc(Cl)c(Cl)c1`, the outcome was “inactive”. With `Oc1ccc(C(c2ccc(O)cc2)C(Cl)(Cl)Cl)cc1` the outcome was “inactive”. With `c1ccc2[nH]c(-c3cscn3)nc2c1` the outcome was “inactive”. In the case of `CCCCC(CC)COC(=O)c1ccccc1C(=O)O` (stereo not given), the outcome is reported as “inactive”. In the case of `C#C[C@]1(O)CC[C@H]2[C@@H]3CCC4=CC(=O)CC[C@@H]4[C@H]3CC[C@@]21CC`, the outcome is reported as “inactive”. In the case of `CC1(C)C(C=C(Cl)Cl)C1C(=O)OCc1cccc(Oc2ccccc2)c1` (stereo not given), the outcome is reported as “inactive”. For `COC(=O)c1ccccc1C(=O)O`, the outcome was “inactive”. In the case of `CCN(CC)C(=O)c1cccc(C)c1`, the outcome is reported as “inactive”. For `C[C@]12CC[C@@H]3c4ccc(O)cc4C[C@@H](CCCCCCCCCS(=O)CCCC(F)(F)C(F)(F)F)[C@H]3[C@@H]1CC[C@@H]2O` (stereo not given in full), the outcome was “inactive”. For `CCSC(=O)N(CC(C)C)CC(C)C`, the outcome was “inactive”. With `CC(=O)S[C@@H]1CC2=CC(=O)CC[C@]2(C)[C@H]2CC[C@@]3(C)[C@@H](CC[C@@]34CCC(=O)O4)[C@H]12` the outcome was “inactive”. With `CSC(=O)c1cccc2nnsc12` the outcome was “inactive”. With `c1ccc(Nc2ccccc2)cc1` the outcome was “inactive”. For `OB(O)O`, the outcome was “inactive”. For `O=C(c1ccc(O)cc1O)c1ccc(O)cc1O`, the outcome was “inactive”. For `O=C(Nc1ccc([N+](=O)[O-])cc1Cl)c1cc(Cl)ccc1O`, the AC50 was 0.672 µM (active). For `N[C@@H](Cc1cc(I)c(Oc2ccc(O)c(I)c2)c(I)c1)C(=O)O`, the outcome was “inactive”. In the case of `COC(=O)CSc1cc(N=c2sc(=O)n3n2CCCC3)c(F)cc1Cl`, the outcome is reported as “inactive”. For `CCCN(CCC)C(=O)SCC`, the outcome was “inactive”. With `CC(C)(C)[C@@H](O)[C@@H](Cc1ccc(Cl)cc1)n1cncn1` the outcome was “inactive”. For `COc1c(Cl)ccc(Cl)c1C(=O)O`, the outcome was “inactive”. For `CCCCOC(=O)C(C)Oc1ccc(Oc2ccc(C(F)(F)F)cn2)cc1` (stereo not given), the outcome was “inactive”. For `N#CSCSc1nc2ccccc2s1`, the outcome was “inactive”. In the case of `CCOC(=O)C(C)Oc1ccc(Oc2nc3ccc(Cl)cc3o2)cc1` (stereo not given), the outcome is reported as “inactive”. With `Cc1nn(C)c(Oc2ccccc2)c1C=NOCc1ccc(C(=O)OC(C)(C)C)cc1` the outcome was “inactive”. With `COC(=O)c1cccc(C)c1S(=O)(=O)NC(=O)Nc1nc(OCC(F)(F)F)nc(N(C)C)n1` the outcome was “inactive”. In the case of `O=C(O)C1(C(=O)Nc2ccc(Cl)cc2Cl)CC1`, the outcome is reported as “inactive”. For `S=C(S)NCCNC(=S)S.[Mn+2].[S-]C([S-])=NCCN=C([S-])[S-].[Zn+2]`, the outcome was “inactive”. For `CCOC(=O)c1ccc(O)cc1`, the outcome was “inactive”. In the case of `CCN(Cc1c(F)cccc1Cl)c1c([N+](=O)[O-])cc(C(F)(F)F)cc1[N+](=O)[O-]`, the outcome is reported as “inactive”. With `O=C(O)c1ccccc1` the outcome was “inactive”.
